KB-V1 MDR tox – KB-V1 MDR subline cytotoxicity | AID 1347076 | Potency, µM (titrated, usually from 46.1 µM), hits mostly cytotoxic | 400,000 tested, 3.4% active | KB-V1 MDR cells viability, CellTiter-Glo, 72 h; also: nearly all actives have a fitted effect of over 60% in size
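In this primary screen, KB-V1 cells overexpressing P-gp are incubated with library compounds (lowest to highest concentration) for 72 h at 37 degrees C before a luminescent ATP viability read.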
KB-3-1 cytotox – KB-3-1 parental cell cytotoxicity; AID 1347075; Potency, µM (doses to about 46.1 µM), most hits filed as cytotoxic; 400,000 tested, 1.4% active; KB-3-1 viability, CellTiter-Glo ATP luminescence, 72 h; also: nearly all actives have a fitted effect of over 60% in size
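Using CellTiter-Glo luminescence, growth of non-resistant KB-3-1 adenocarcinoma cells is assessed 72 h after pin-tool compound addition at 37 °C. Normalized responses across the concentration series yield fitted curves.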
HT1080NT lethal – kills 2HG-producing HT-1080-NT fibrosarcoma cells | AID 686970 | HT-1080-NT fibrosarcoma viability, CellTiter-Glo ATP luminescence, 48 h | Potency, µM (series often up to 46.1 µM), for the others: at the top dose activity, negative = less viability, most hits filed as cytotoxic | 360,000 tested, 1.6% active;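 also: NT is the 2HG producing partner of a matched IDH1 knockdown line; 0% = DMSO-treated cells and -100% = media-only wells without cells; nearly all actives have a fitted effect of over 55% in size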
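Read-out is CellTiter-Glo luminescence after 10 minutes at room temperature, following 48 hours' compound treatment of HT-1080-NT cells (750 cells/well, RPMI, 5% FBS, 37 degrees C).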
HT1080 IDH1KD tx – toxicity to HT-1080 IDH1 knockdown cells (counter line) | HT-1080 IDH1 knockdown viability, ATP luminescence, 48 h | Potency, µM (titrated, usually from 46.1 µM), inactives show at the highest dose activity, negative = toxicity, most hits filed as cytotoxic | 360,000 tested, 2% active | AID 686971;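 also: 0% = DMSO wells and -100% = cell-free medium wells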
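Knockdown cells (IDH1KD HT-1080) received compounds 2 h after plating at 750 cells/well and were kept 48 h at 37 °C in 5% FBS RPMI. A CellTiter-Glo luminescence read gave % activity for curve fitting.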
* = called active by the depositor; i = inactive; ? = inconclusive; . = not tested or not shown; [ ] = remark or other dose. Compounds with a hit are over-represented: about 5.7% of the library has one in this group of screens. Calls follow the shape of the dose curve; as a rule, active = well fitted curve in the direction sought with a large enough effect; inconclusive = small, poorly fitted or top-dose-only effect, or another doubt; inactive = no such curve, though single readings can be large; an effect the other way counts as inactive or inconclusive. Unless noted, % is scaled to controls: 0 for no effect and ±100 for the full control effect; potency is read from the fitted curve at half-maximal effect.

SMILES	KB-V1 MDR tox	KB-3-1 cytotox	HT1080NT lethal	HT1080 IDH1KD tx
CCOCCCNC(=O)/C(C#N)=C/c1ccc(Cl)c([N+](=O)[O-])c1	?	?	23µM*	33µM*
Clc1nc(NCC2CCCO2)c2[nH]cnc2n1 (configuration not stated)	i	?	.	.
Nn1c(Cc2cccc3ccccc23)nnc1SCc1c(F)cccc1Cl	?	i	2%	0%
Cc1ccc(S(=O)(=O)NCCNS(=O)(=O)c2ccc(C)cc2)cc1	i	i	-4%	-2%
COc1cc2c(cc1OC)C(c1ccc(Cl)cc1)N(c1cccc(C#N)c1)C(=O)C2 (configuration not stated)	i	i	.	.
COc1cc(Cn2c3ccc(NC(=O)CCc4ccccc4)cc3c(=O)n2C)ccc1F	5.8µM*	9.2µM*	?	?
O=C(COc1ccc2ccccc2c1)NNC(=O)Cc1ccccc1	i	i	26%	18%
CCc1ccc(-n2c(-c3ccccc3)c(C)n3c4c(=O)n(C)c(=O)n(C)c4nc23)cc1	i	i	.	.
COc1ccc(Nc2nc(-c3c(C)nc4ncccn34)cs2)cc1	i	i	0.013µM*	0.0073µM*
Cc1ccc(NC(=O)c2ncn(CC(=O)NCc3ccc4[nH]ccc4c3)n2)cc1C	i	i	1%	-1%
O=C(NCC(=O)N1CCCCCCC1)c1cccc([N+](=O)[O-])c1	21µM*	i	-3%	-3%
CCN(CC)c1ccc(-c2nn3c(-c4ccccc4OC)nnc3s2)cc1	1.5µM*	0.82µM*	1µM*	?
Cc1cc(SCC(=O)N/N=C/c2ccc(O)cc2O)c(C)cc1Br	10µM*	?	-28%	?
O=C(Nc1nc2cc3c(cc2s1)OCCO3)C1=COCCO1	i	i	15µM*	13µM*
CCCCNc1cnn(-c2ccccc2)c(=O)c1Cl	i	i	14%	17%
CCc1ccc(-n2nc(C)c3c(C)cc(=O)n(CC(=O)Nc4ccc(OC)c(OC)c4)c32)cc1	i	i	.	.
O=C(CCN1CCOCC1)N1c2ccccc2Sc2ccc(Cl)cc21	i	i	-5%	0%
CCC(CC)C(=O)Nc1nnc(SCc2cc(=O)c3ccccc3[nH]2)s1	i	?	.	.
CCc1cccc(C)c1NC(=O)c1cc(S(=O)(=O)NCc2ccccc2Cl)ccc1F	i	i	.	.
CSc1ccc(NC(=O)N2CC=C(n3c(=O)[nH]c4ccccc43)CC2)cc1	16µM*	16µM*	-20%	?
OCCN1CCN(CC(O)COc2ccc(C34CC5CC(CC(C5)C3)C4)cc2)CC1 (configuration not stated)	i	?	18µM*	23µM*
COc1cc(S(=O)(=O)Nc2ccccc2N2CCCCC2)ccc1NC(C)=O	i	i	16µM*	8.2µM*
COc1cc2c(cc1OC)C(C)N(C(=O)c1cc(C)on1)CC2 (configuration not stated)	4.6µM*	?	?	1.5µM*
COc1cccc(CN(C)C(=O)c2cc(S(=O)(=O)NCc3ccccc3)ccc2C)c1OC	18µM*	i	3%	-2%
O=C1NC(Cc2ccccc2)c2nc3ccc(Cl)cc3c(=O)n2-c2cc3ccccc3cc21 (configuration not stated)	i	?	-19%	?
SMILES	KB-V1 MDR tox	KB-3-1 cytotox	HT1080NT lethal	HT1080 IDH1KD tx
N#Cc1ccc(NC(=O)COC(=O)C2Cc3ccccc3CN2C(=O)c2ccccc2)cc1 (configuration not stated)	i	i	-16%	1%
Cc1ccc2nc(COc3cccc(NC(=O)COc4ccc(F)cc4)c3)cc(=O)n2c1	i	i	.	.
C=C1C(=O)[C@]23C[C@H]1CCC2[C@]1(C)CCC[C@@](C)(C(=O)O)C1C[C@@H]3O (some centres not stated)	?	8.2µM*	4.1µM*	2.3µM*
C/C(=N/NC(=O)c1ccncc1)c1ccccc1	?	i	11%	22%
Cn1cnnc1SCC(=O)N1CCc2ccccc2C1	i	i	13%	10%
O=C(Cc1cccs1)Nc1nnc(CCc2ccccc2)s1	18µM*	i	-2%	3%
Cc1ccc(NC(=O)Cn2c(=O)c3ccc(Cl)cc3n3nncc23)cc1	i	i	.	.
CCN(CC(=O)Nc1c(F)cccc1F)C(=O)c1ccc(S(=O)(=O)N2CCCCCC2)cc1	?	i	4%	4%
CCOC(=O)c1ccccc1NC(=O)c1nn(-c2ccc(C)cc2)c(=O)n(C)c1=O	i	i	.	.
CC(C)C1CC(CCNCc2ccc3c(c2)OCO3)(c2ccccc2)CCO1 (configuration not stated)	?	?	18µM*	26µM*
CCOC(=O)c1c(C)[nH]c(C)c1S(=O)(=O)NCC(=O)Nc1cccc(SC)c1	i	i	.	.
COc1ccc(NC(=O)C2(C)Cc3c(-c4ccc5c(c4)OCO5)ccnc3O2)cn1 (configuration not stated)	12µM*	5.8µM*	?	2.9µM*
Cc1cccc(-n2c3nc(=O)n(C)c(=O)c-3cc3c(C)nn(-c4ccccc4)c32)c1C	?	i	.	.
COc1ccccc1-c1nnc2sc(COc3ccccc3)nn12	i	i	-2%[9.24 µM]	-15%
CCOc1ccc2[nH]c3c(N4CCc5ccccc5C4)ncnc3c2c1	12µM*	?	18µM*	10µM*
CC1CCCC(C)N1C(=O)c1cc2ncc(CCCl)cn2n1 (configuration not stated)	21µM*	i	11%	7%
Cc1cccc2c(N=NC(=O)C(C)n3cnc4ccccc4c3=O)c(O)[nH]c12 (configuration not stated)	i	i	-14%	-2%
COC(=O)c1sccc1S(=O)(=O)N(CC(=O)Nc1cc(C)ccc1C)c1ccc(C)c(C)c1	?	i	.	.
CN(CC(=O)Nc1ccc(Cl)c(C(F)(F)F)c1)C(=O)c1ccc(OCC2CCCO2)cc1 (configuration not stated)	7.3µM*	?	-15%	?
O=C(NCCN1CCC(n2c(=O)[nH]c3ccccc32)CC1)c1ccc(C(F)(F)F)cc1C(F)(F)F	12µM*	?	-4%	0%
CN(CCO)c1cc(Sc2nc3ccccc3s2)c2nonc2c1[N+](=O)[O-]	i	?	6.3µM*	5µM*
Cc1ccc(CNC(=O)C2CCC(CNS(=O)(=O)c3ccc4c(c3)CCCC(=O)N4)CC2)cc1 (configuration not stated)	i	i	.	.
OCC1(CCCc2ccccc2)CCN(Cc2cnc(N3CCOCC3)s2)CC1	?	21µM*	-4%	-5%
C(=N\Nc1ncnc2ccccc12)/c1ccccc1	?	i	23µM*	?
Oc1ccc(-c2csc(NCc3ccco3)n2)cc1	i	i	5%	-9%

Screening data (PubChem BioAssay)
